A number with no mark means an inactive call. Records with an inconclusive call do not appear. Calls of active or inactive are those of the source. Unless noted, calls follow the shape of the dose curve; as a rule, active = well fitted curve in the direction sought with a large enough effect in the repeat runs; inconclusive = weak or mixed curves; inactive = no such curve, though single readings can be large; an effect the other way counts as inactive or inconclusive.

The record followed here is PubChem BioAssay (Tox21).

Test [1] is described as follows: qHTS assay to identify small molecule antagonists of the estrogen related receptor (ERR) signaling pathway from Tox21 library - cell viability counter screen (AID 1224834). Also: nearly all actives have a fitted effect of over 30% in size. Also: potency is read from the fitted curve at half-maximal effect. The method, boiled down:
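Fluorescence from CellTiter-Fluor gives the viability read-out, taken 30 min after reagent addition. Before that, ERR cells seeded 6 h earlier were incubated with compounds for 17.5 h at 37 C.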

Test [2] deals with Luciferin 4-monooxygenase (Photinus pyralis) (UniProt P08659). As to the kind of experiment: qHTS assay to identify small molecule inhibitors of firefly luciferase (AID 1224835). Also: nearly all actives have a fitted effect of over 25% in size. The method, boiled down:
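Quantitative HTS format; KM concentrations of both substrates. Purified P. pyralis FLuc activity quantified from luminescence images.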
For orientation: qHTS replaces the single test concentration by a dilution series.

The nature of test [3]: qHTS assay to identify small molecule agonists of the constitutive androstane receptor (CAR) signaling pathway - cell viability counter screen (AID 1224836). Also: nearly all actives have a fitted effect of over 45% in size. Also: potency is read from the fitted curve at half-maximal effect. The method, boiled down:
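Cell viability multiplexed with the CAR agonist screen: CellTiter-Fluor fluorescence after 23 hr at 37 C. HepG2-CYP2B6-hCAR cells got compounds at 15 concentrations with PK11195 at 0.75 uM final.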

Test [4] is described as follows: qHTS assay to identify small molecule antagonists of the constitutive androstane receptor (CAR) signaling pathway - cell viability counter screen (AID 1224837). Also: nearly all actives have a fitted effect of over 45% in size. Also: potency is read from the fitted curve at half-maximal effect. An outline of the steps:
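HepG2-CYP2B6-hCAR cells, 2500/well, 4 hr pre-incubation; compound titration, 15 conc.; CITCO 50 nM final; 23 hr, 37 C/5% CO2; CellTiter-Fluor, fluorescence intensity.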

Test [5] has as its target Nuclear receptor subfamily 1 group I member 3 (Homo sapiens) (UniProt Q14994). In words: qHTS assay to identify small molecule antagonists of the constitutive androstane receptor (CAR) signaling pathway (AID 1224838).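 Also: HepG2 cells stably expressing hCAR with CYP2B6 luciferase reporter stimulated by CITCO; nearly all actives have a fitted effect of over 40% in size.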 Also: potency is read from the fitted curve at half-maximal effect. An outline of the steps:
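HepG2-CYP2B6-hCAR cells; 4 h pre-incubation; cpd (15 conc) + CITCO 50 nM final; 24 h, 37 C/5% CO2; ONE-Glo, luminescence.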

The target is the same in test [6]. As to the kind of experiment: qHTS assay to identify small molecule agonists of the constitutive androstane receptor (CAR) signaling pathway (AID 1224839).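 Also: HepG2 cells stably carrying human CAR and a CYP2B6 luciferase reporter; nearly all actives have a fitted effect of over 15% in size.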 An outline of the steps:
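Luminescent ONE-Glo read-out after 24 hr, 37 C exposure of double-stable HepG2-CYP2B6-hCAR reporter cells to a 15-point compound series, in the presence of 0.75 uM PK11195 (final).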

A short description of test [7]: qHTS assay to identify small molecule antagonists of the estrogen related receptor signaling pathway with the pleiotropic PPARgamma coactivator (PGC) from Tox21 10K library - cell viability counter screen (AID 1224840; active = well fitted cell-killing curve with a large enough effect in the repeat runs, not every such curve was filed as active; also: nearly all actives have a fitted effect of over 40% in size; also: potency is read from the fitted curve at half-maximal effect). The method, boiled down:
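PGC/ERR cells, 2,000/well; 6 h pre-incubation 37 C/5% CO2; cpd in DMSO via pin tool; 17.5 h 37 C; CellTiter-Fluor, 30 min; fluorescence.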

Test [8] is described as follows: qHTS assay to identify small molecule agonists of the estrogen related receptor signaling pathway with the pleiotropic PPARgamma coactivator (PGC) from Tox21 10K library (AID 1224842). Also: nearly all actives have a fitted effect of over 15% in size. The method, boiled down:
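PGC/ERR reporter cells (NTP line) were seeded 2,000 per well, rested 6 h at 37 C/5% CO2, then pin-dosed with compounds in DMSO for 18 h at 37 C; luciferase read by One-Glo luminescence after 30 min at room temperature.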

Test [9] addresses Thyrotropin receptor (Homo sapiens) (UniProt P16473). In words: qHTS assay to identify small molecule agonists of the thyroid stimulating hormone receptor (TSHR) signaling pathway (AID 1224843; calls by dose curve; also: nearly all actives have a fitted effect of over 45% in size). An outline of the steps:
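Cell line HEK293 with TSHR; density 800/well. Exposure 30 min RT. Readout HTRF cAMP (cAMP-d2/anti-cAMP-cryptate), 1 h RT before reading.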

A short description of test [10]: qHTS assay to identify small molecule agonists of H2AX (AID 1224845; active = well fitted activation curve with a large enough effect in the signal ratio in the repeat runs, not every such curve was filed as active; the % refers to the signal ratio). The method, boiled down: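 Wild-type CHO-K1 cells plated overnight, then exposed 3 hr at 37C to compounds at 15 concentrations (0.76% DMSO). Lysed, then HTRF anti-pH2AX(S139)-cryptate/anti-H2AX-d2 detection after 24 hr at room temperature; emissions 665 and 620 nm.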
Test [11] in a line: qHTS assay to identify small molecule agonists of the hypoxia (HIF-1) signaling pathway (AID 1224846; active = well fitted activation curve with a large enough effect in the signal ratio in the repeat runs, not every such curve was filed as active; the % refers to the signal ratio). An outline of the steps: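 Cell line: CellSensor HRE-bla ME-180; 2,000 cells/well; 0.5% dialyzed FBS; 5 h preincubation; DMSO compound pin transfer; 17 h, 37C, 5% CO2; CCF4-AM added; bla FRET signal scored for activation.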
Test [12] can be described thus: qHTS assay to identify small molecule agonists of H2AX - cell viability counter screen (AID 1224847; calls by dose curve; also: top concentration of the series differs between compounds; nearly all actives have a fitted effect of over 30% in size). An outline of the steps:
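Counter-screen for viability: CellTiter-Glo ATP luminescence read after 3 h compound treatment (15-point titration, 0.76% DMSO final) of CHO-K1 cells at 37C, with 30 min room-temperature reagent incubation.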

Test [13] is described as follows: qHTS assay to identify small molecule antagonists of the estrogen related receptor (ERR) signaling pathway from Tox21 library (AID 1224848). Also: nearly all actives have a fitted effect of over 50% in size. Also: potency is read from the fitted curve at half-maximal effect. An outline of the steps: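 Screening used an ERR reporter line supplied by NTP, exposed for 18 h at 37 C to library compounds delivered in DMSO. Signal was luciferase luminescence developed with ONE-Glo at room temperature for 30 min.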

Test [14] in a line: qHTS assay to identify small molecule agonists of the estrogen related receptor (ERR) signaling pathway from Tox21 library (AID 1224849; calls by dose curve; also: nearly all actives have a fitted effect of over 15% in size). As to conditions: ERR reporter cell line, ONE-Glo luciferase, 18 h. The method, boiled down: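 ERR cells, 6 h pre-incubation 37 C/5% CO2; cpd in DMSO pinned; 18 h 37 C; ONE-Glo added, 30 min RT; luminescence read. Agonist mode, qHTS.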
Test [15] in a line: qHTS RealTime-Glo MT Cell Viability Assay in HepG2 cells - 24 hour (AID 1224867). Also: nearly all actives have a fitted effect of over 50% in size. Also: potency is read from the fitted curve at half-maximal effect. The method, boiled down:
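Tox21 10K library screened in qHTS format on HepG2 cells carrying RealTime-Glo reagents. Compounds were added after a 5 h preincubation, and the luminescent signal from continuous culture was measured repeatedly during 40 h treatment.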

Test [16] is described as follows: qHTS RealTime-Glo MT Cell Viability Assay in HEK293 cells - 32 hour (AID 1224868). Also: nearly all actives have a fitted effect of over 50% in size. Also: potency is read from the fitted curve at half-maximal effect. The method, boiled down: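 Luminescence generated by NanoLuc from substrate produced by living HEK293 cells served as the viability signal. Each value reflects the reading at its stated time point during continuous 40 h compound exposure at 37 C.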
Test [17] can be described thus: A CellTox Green Cytotoxicity Assay to monitor cytotoxicity in HEK293 cells - 0 hour (AID 1224869). Also: nearly all actives have a fitted effect of over 50% in size. An outline of the steps:
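Nonlytic real-time cytotoxicity: HEK293 + CellTox Green reagent plated, 5 h preincubation, pintool compound addition (23 nL in DMSO), 37 C for 40 h, fluorescence measured at successive time points.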

Test [18] can be described thus: qHTS RealTime-Glo MT Cell Viability Assay in HepG2 cells - 40 hour (AID 1224870). Also: nearly all actives have a fitted effect of over 50% in size. Also: potency is read from the fitted curve at half-maximal effect. The method, boiled down: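 HepG2 cells mixed with RealTime-Glo MT reagents (NanoLuc plus cell-permeant prosubstrate) were seeded at 600 cells/well, incubated 5 h at 37 C/5% CO2, then pinned with compounds in DMSO; nonlytic luminescence tracked viability during 40 h treatment.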
The nature of test [19]: qHTS assay to identify small molecule antagonists of the estrogen related receptor signaling pathway with the pleiotropic PPARgamma coactivator (PGC) from Tox21 10K library (AID 1224841; call rule not given here). An outline of the steps: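 PGC/ERR cell line, 2,000 cells/well; 6 h pre-incubation 37 C/5% CO2; compounds (DMSO) pinned in; 18 h, 37 C; One-Glo, 30 min RT; luminescence.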
Test [20] is described as follows: qHTS assay to identify small molecule agonists of the hypoxia (HIF-1) signaling pathway - cell viability counter screen (AID 1224844; calls by dose curve; also: nearly all actives have a fitted effect of over 50% in size). An outline of the steps:
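ME-180 HRE-bla cells, 2,000/well, 0.5% dialyzed FBS; 5 hr settle, 17 hr compound at 37C/5% CO2; CCF4-AM reporter read first, then CellTiter-Glo luminescence after 30 min RT.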
% is scaled to controls: 0 for no effect and ±100 for the full control effect.

Chain of Luciferin 4-monooxygenase (Photinus pyralis) (P08659 whole entry, looked up): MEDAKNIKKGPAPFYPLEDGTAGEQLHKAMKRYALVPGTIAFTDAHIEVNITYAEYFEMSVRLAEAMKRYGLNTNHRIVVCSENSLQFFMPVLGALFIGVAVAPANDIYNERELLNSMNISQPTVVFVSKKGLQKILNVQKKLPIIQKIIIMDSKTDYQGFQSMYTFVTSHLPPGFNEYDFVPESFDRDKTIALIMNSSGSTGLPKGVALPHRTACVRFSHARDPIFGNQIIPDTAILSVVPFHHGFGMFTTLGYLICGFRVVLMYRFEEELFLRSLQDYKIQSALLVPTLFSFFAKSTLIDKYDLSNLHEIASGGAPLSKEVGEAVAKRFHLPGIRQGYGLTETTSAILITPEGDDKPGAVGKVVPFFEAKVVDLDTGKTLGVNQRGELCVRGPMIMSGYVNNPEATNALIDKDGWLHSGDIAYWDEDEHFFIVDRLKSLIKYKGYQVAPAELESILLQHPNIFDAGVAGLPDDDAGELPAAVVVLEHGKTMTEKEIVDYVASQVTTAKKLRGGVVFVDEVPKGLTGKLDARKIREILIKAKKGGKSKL
Chain of Thyrotropin receptor (Homo sapiens) (P16473 whole entry, looked up): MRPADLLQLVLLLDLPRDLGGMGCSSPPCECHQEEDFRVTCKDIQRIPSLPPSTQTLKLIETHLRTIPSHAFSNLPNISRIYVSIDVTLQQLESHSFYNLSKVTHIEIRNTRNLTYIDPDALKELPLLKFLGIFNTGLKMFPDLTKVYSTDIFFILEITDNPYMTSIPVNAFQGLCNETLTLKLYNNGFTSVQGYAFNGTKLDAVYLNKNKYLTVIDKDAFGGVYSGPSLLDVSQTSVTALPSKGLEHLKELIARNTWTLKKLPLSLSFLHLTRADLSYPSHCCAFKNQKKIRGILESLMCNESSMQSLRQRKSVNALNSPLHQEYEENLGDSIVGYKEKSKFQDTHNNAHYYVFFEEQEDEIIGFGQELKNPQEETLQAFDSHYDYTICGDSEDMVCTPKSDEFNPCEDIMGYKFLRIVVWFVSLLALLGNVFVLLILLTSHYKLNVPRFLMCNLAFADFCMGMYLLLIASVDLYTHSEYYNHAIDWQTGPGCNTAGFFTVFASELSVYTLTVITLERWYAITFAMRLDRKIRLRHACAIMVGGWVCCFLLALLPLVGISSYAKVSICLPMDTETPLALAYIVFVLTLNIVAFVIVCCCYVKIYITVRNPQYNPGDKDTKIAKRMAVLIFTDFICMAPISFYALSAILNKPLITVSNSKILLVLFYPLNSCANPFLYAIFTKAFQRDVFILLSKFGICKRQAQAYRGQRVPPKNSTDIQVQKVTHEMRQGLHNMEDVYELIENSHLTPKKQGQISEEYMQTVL
Chain of Nuclear receptor subfamily 1 group I member 3 (Homo sapiens) (Q14994 whole entry, looked up): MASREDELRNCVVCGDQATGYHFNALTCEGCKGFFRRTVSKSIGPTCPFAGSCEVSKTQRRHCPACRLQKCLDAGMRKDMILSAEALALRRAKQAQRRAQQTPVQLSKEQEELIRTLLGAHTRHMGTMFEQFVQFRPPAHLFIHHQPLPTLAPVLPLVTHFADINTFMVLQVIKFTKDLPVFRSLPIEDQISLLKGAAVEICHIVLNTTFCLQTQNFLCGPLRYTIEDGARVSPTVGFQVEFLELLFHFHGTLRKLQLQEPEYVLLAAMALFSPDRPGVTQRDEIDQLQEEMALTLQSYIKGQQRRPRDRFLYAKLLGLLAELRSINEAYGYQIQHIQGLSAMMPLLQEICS

As for `CCCCCCCC`, the Potency entry in test [1], in [2], in [3], in test [4], in test [5] and in test [6] was “inactive” in each case. The Potency entry in test [7], in test [8], in [9], in test [10], in test [11] and in test [12] was “inactive” in each case. Also, the Potency entry in [13], in test [15], in test [16], in test [17] and in [18] was “inactive” throughout. Further, the activity change, positive = activation in [14] (at 92.4 µM (top of the series)) was 4.82%.
As to `CCc1ccc(Br)cc1`, the Potency result in test [1], in test [2], in test [3], in test [4], in [5] and in [6] was “inactive” throughout. Moreover, the Potency entry in test [7], in test [19], in [8], in test [9], in test [20] and in test [10] was “inactive” each time. Moreover, the Potency result in [11], in test [13], in test [15], in test [16], in [17] and in [18] was “inactive” throughout. Also, the activity change, positive = activation in [14] (at 92.4 µM (top of the series)) is 5.1%.
Regarding `COc1ccc2cc1Oc1ccc(cc1)C[C@H]1c3c(cc4c(c3Oc3cc5c(cc3OC)CCN(C)[C@@H]5C2)OCO4)CCN1C`, the Potency in test [1] is 23.7 µM (active); in [3], 26.6 µM (active); in test [4] it was 23.7 µM (active); in test [5] it was 23.7 µM (active); in test [7], 21.1 µM (active); in [13], 29.8 µM (active). Moreover, the Potency was 23.9 µM (active) in [15], 5.35 µM (active) in test [16] and 23.9 µM (active) in test [18]. Further, the Potency result in test [2], in [6], in test [8], in test [9] and in [17] was “inactive” in each case. Also, the activity change, positive = activation in [14] (at 42.5 µM (top of the series)) is -56.4%.
`Clc1ccnc(Cl)n1`: the Potency result in [1], in test [2], in test [3], in test [4], in [5] and in test [6] was “inactive” each time. Besides, the Potency result in [7], in test [8], in test [10], in [12], in [13] and in test [15] was “inactive” throughout. Besides, the Potency entry in [16], in test [17] and in test [18] was “inactive” each time. Besides, the activity change, positive = activation in test [14] (at 92.4 µM (top of the series)) was -1.53%.
On to `OCC(F)(F)F`, for which the Potency entry in test [1], in test [2], in test [3], in test [4], in [5] and in test [6] was “inactive” in each case. Moreover, the Potency result in test [7], in [19], in test [8], in test [9], in test [20] and in test [10] was “inactive” in each case. Besides, the Potency result in [11], in test [12], in [13], in test [15] and in test [16] was “inactive” throughout. In [14] (at 92.4 µM (top of the series)), the activity change, positive = activation was -0.31%.
For `C=Cc1cccc(C)c1`, the Potency entry in test [1], in [2], in test [3], in test [4], in [5] and in [6] was “inactive” in each case. Further, the Potency entry in test [7], in test [9], in test [20], in test [10], in test [11] and in test [12] was “inactive” throughout. For the same compound, the Potency result in test [15], in test [16], in [17] and in test [18] was “inactive” throughout.
Consider `CCCCCCCCCCOC(=O)c1ccccc1C(=O)OCCCCCCCC`, for which the Potency entry in test [1], in test [2], in [3], in [4], in [5] and in test [6] was “inactive” throughout. Besides, the Potency result in test [7], in test [9], in [20], in [10], in [11] and in test [12] was “inactive” each time. Further, the Potency result in [15], in test [16], in test [17] and in test [18] was “inactive” throughout.
